Compound activity: PubChem BioAssay, several laboratories
PTPN22 inh 2: PTPN22 phosphatase inhibitors, primary screen, biochemical, DiFMUP fluorescence, 2 µM; inhibition, % at 2 µM; recombinant LYP catalytic domain; hit rate 0.21% among 96,000;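 active means inhibition at 2 µM at or above a set limit, the screen mean plus 3 SD, cut at about 24% in these data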
ERb coact inh: inhibitors of ERβ-SRC1 coactivator interaction, primary screen, biochemical, TR-FRET, ERβ LBD, SRC-1 peptide. inhibition, % at 25.6 µM. TR-FRET ER-beta LBD / SRC1-Cy5 peptide binding; receptor agonist-loaded with 1 µM estradiol. Estrogen receptor beta (Homo sapiens), Q92731. hit rate 1.3% among 86,000. AID 633, 2007;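 active means compounds whose percent inhibition of the receptor-coactivator binding signal exceeds about 50% in the single-dose screen, limit read from the data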
FAK inh: FAK kinase inhibitors, primary screen, biochemical. hit rate 0.84% among 97,000. inhibition, %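 (tested at 7 µM)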. AID 727, 2007. Focal adhesion kinase 1 (Homo sapiens), Q05397. biochemical FAK kinase activity assay; in the data active means inhibition above about 19%
ERa SRC1 pot: enhancers of ERα–SRC-1 coactivator binding, primary screen, biochemical, TR-FRET, ERα LBD, low estradiol | TR-FRET ERalpha-LBD/SRC-Cy5 coactivator binding, 2 h; 100 = basal binding, no effect | coactivator binding (% of control), % at 25.6 µM | hit rate 1.3% among 86,000 | AID 639, 2007; in the data active means activity above about 200%;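 further: binding measured in presence of low estradiol as agonist stimulus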
Target sequence (P03372 whole entry, looked up, the tested form may be a part): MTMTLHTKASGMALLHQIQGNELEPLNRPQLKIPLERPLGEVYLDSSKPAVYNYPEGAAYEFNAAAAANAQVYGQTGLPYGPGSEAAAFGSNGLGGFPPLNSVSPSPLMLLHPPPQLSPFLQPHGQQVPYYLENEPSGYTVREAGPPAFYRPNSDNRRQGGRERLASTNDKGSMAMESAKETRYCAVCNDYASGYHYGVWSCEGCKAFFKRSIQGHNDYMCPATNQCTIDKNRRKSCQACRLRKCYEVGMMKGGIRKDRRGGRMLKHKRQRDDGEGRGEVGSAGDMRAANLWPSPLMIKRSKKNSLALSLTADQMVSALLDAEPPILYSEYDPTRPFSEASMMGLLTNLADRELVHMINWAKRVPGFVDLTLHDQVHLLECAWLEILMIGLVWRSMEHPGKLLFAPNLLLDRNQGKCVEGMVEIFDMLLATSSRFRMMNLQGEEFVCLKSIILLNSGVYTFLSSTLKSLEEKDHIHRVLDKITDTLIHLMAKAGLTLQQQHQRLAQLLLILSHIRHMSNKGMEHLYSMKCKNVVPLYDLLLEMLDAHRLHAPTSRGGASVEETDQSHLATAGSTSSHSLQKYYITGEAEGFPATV
ERa SRC1 inh: ERα–SRC-1 coactivator interaction inhibitors, primary screen, biochemical, TR-FRET, ERα LBD, estradiol-bound; Estrogen receptor (Homo sapiens), P03372; TR-FRET ER-alpha LBD / SRC-1 peptide; inhibition, % at 25.6 µM; hit rate 1.7% among 86,000; in the data active means inhibition above about 50%
LYP act: LYP phosphatase activators, primary screen, biochemical, DiFMUP fluorescence, 2 µM; Tyrosine-protein phosphatase non-receptor type 22 (Homo sapiens), Q9Y2R2; recombinant LYP; 0 = plate median, 100 = signal doubled; activation, % at 2 µM; hit rate 0.11% among 96,000;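 active means activation at 2 µM above a set limit, the mean plus 5 SD, cut at about 37% in these data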
A number is an active result; 0 = inactive; - = no result shown; [ ] = another dose, or the depositor's remark. Only some compounds are listed: those with a hit (about 3.4% of all), similar ones and a draw of the others.

SMILES	PTPN22 inh 2	ERb coact inh	FAK inh	ERa SRC1 pot	ERa SRC1 inh	LYP act
Cn1c(C(=O)NCCN2CCN(Cc3ccccc3)CC2)cc2c(=O)n(C)c3ccccc3c21	-	0	-	0	0	-
COCC(O)CSc1nc(C)[nH]c1[N+](=O)[O-] (configuration not stated)	0	0	0	0	0	0
COC(=O)c1ccc(OC)c(CSc2nnc(-c3ccc(C)cc3)o2)c1	-	0	-	455[fluorescence artefact?]	0	-
COc1ccc(-n2nnnc2SCC(=O)Nc2ccc3c(c2)OCCO3)cc1OC	0	0	0	210	0	0
CCn1c(C)cc(/C=C2\SC(=O)N(CC(=O)Nc3ccc(C)c(C)c3)C2=O)c1C	0	-	0	-	-	0
Nc1ncnc(Nc2ccccc2C(F)(F)F)n1	0	0	0	666[fluorescence artefact?]	0	0
CCOc1ccc(NC(=O)c2cc3c(=O)n(C)c4ccccc4c3n2C)cc1	0	0	0	0	0	0
CCCc1cc(=O)oc2cc(OCC(=O)Nc3cc(C)on3)ccc12	0	0	0	819.8[fluorescence artefact?]	0	0
NC(=O)CSc1nnc(CCc2nc3ccccc3[nH]2)n1-c1ccccc1	0	0	0	0	0	0
CCN(CC)S(=O)(=O)c1ccc2c(c1)nc(SCC(=O)NC1CC1)n2-c1ccccc1OC	0	0	0	0	0	0
CC(CN1CCCCC1)OC(=O)C(C)(c1ccccc1)c1ccccc1 (configuration not stated)	0	0	0	0	0	0
COc1ccc(CCn2c(C)cc(C(=O)CSc3nnnn3-c3ccccc3)c2C)cc1	0	0	0	0	0	0
Cc1cc(C(=O)OCC(=O)NCCC(C)C)c2ccccc2n1	0	0	0	0	0	0
CCC1Oc2ccc(C)cc2N(CC(=O)NCC2COc3ccccc3O2)C1=O (configuration not stated)	0	0	0	0	0	0
O=C(Nc1ccc(N2CCCCC2)c(Cl)c1)c1ccc2c(c1)OCCO2	36	0	0	0	0	0
CCCc1cc2c(cc1NC(=O)c1ccc(C)cc1)OCO2	0	-	0	-	-	0
CC(C)COc1ccc2[nH]c3c(c2c1)CCCC3=O	0	0	0	0	0	0
O=C1c2cccc3cccc(c23)C(=O)N1c1ccc2ncccc2c1	0	0	0	0	71[fluorescence artefact?]	0
COc1ccccc1NC(=O)c1c(NC(=O)c2ccco2)sc2c1CCC2	0	0	0	0	70[fluorescence artefact?]	0
COc1ccccc1OC(=O)c1cc(Cl)nc2ccccc12	0	-	0	-	-	0
O=C(Nc1ccccc1N1CCOCC1)c1cc(-c2ccco2)nc2ccccc12	0	79	0	0	87[fluorescence artefact?]	0
CCC(=O)Nc1nonc1-c1nc2ccccc2n1N(C(=O)CC)C(=O)CC	0	0	0	0	59	0
Cc1ccc(-n2nc3ccc(NC(=O)c4ccco4)cc3n2)cc1	0	0	0	0	71[fluorescence artefact?]	0
COc1ccc(OC)c(NC(=O)C2CCN(Cc3cnn(-c4ccccc4)c3-n3cccc3)CC2)c1	0	0	0	215	0	0
Cc1ccc(-n2nnnc2SCC(=O)Nc2cccc(NC(=O)c3ccco3)c2)cc1C	0	0	0	0	79	0
SMILES	PTPN22 inh 2	ERb coact inh	FAK inh	ERa SRC1 pot	ERa SRC1 inh	LYP act
Cc1oc2cc(O)cc(C)c2c(=O)c1-c1cnn(-c2ccccc2)c1	0	0	0	236[fluorescence artefact?]	0	0
OC1(c2ccc(F)cc2)CCN(Cc2nnnn2Cc2cccs2)CC1	0	0	0	0	0	0
CC(=O)NC1=C(C#N)C(c2ccccc2)c2c(ccc3ccccc23)O1 (configuration not stated)	0	-	0	-	-	0
COC(=O)c1ccc(NC(=O)C2CCCCC2C(=O)O)cc1 (configuration not stated)	0	0	0	0	0	0
O=C1c2ccccc2-c2onc3ccc(Oc4ccccc4)c1c23	0	0	36	0	76[fluorescence artefact?]	0
CC(=O)Nc1ccc(NC(=O)c2ccccc2CC[N+](=O)[O-])cc1	41.7	-	0	-	-	0
COc1cccc(CN(CC(=O)NC2CCCC2)C(=O)Cn2nnc(-c3cccs3)n2)c1	0	0	0	0	0	0
CCC(C)C(NC(=O)c1ccccc1NC(=O)c1ccc(OC)cc1)C(=O)NCc1ccco1 (configuration not stated)	0	0	0	0	67.5[fluorescence artefact?]	0
CCOc1ccccc1NC(=O)CSc1nnnn1-c1ccc(C(=O)OC)cc1	0	0	0	0	0	0
N#Cc1ccc(NC(=O)c2cc3cc4c5c(c3oc2=N)CCCN5CCC4)cc1	-	0	-	0	64	-
C=C(C)c1cccc(C(C)(C)NC(=O)N2CCN(C/C=C/c3ccccc3)CC2)c1	0	0	0	0	0	0
COc1ccc(C)cc1-n1nnnc1SCC(=O)NC(=O)NCc1ccco1	0	0	0	0	73	0
O=C(Nc1ccccc1)c1ccc(N2CCN(c3ccccc3)CC2)c(S(=O)(=O)N2CCOCC2)c1	0	0	0	405[fluorescence artefact?]	0	0
Cc1cccc(C)c1N1CCN(c2nc(N(C)C)oc(=O)c2C#N)CC1	0	-	0	-	-	0
O=C(Nc1ccc2nn(-c3ccccc3)nc2c1)c1ccc(Br)o1	-	0	-	207	56	-
COc1ccc(NCCNc2ccc(OC)cc2)cc1	0	-	0	-	-	0
CCCN(CCC)C(=O)Cn1ccc(=N)c2ccccc21	0	0	0	0	0	0
O=C(O)C1CCCCC1C(=O)NCCCc1ccccc1 (configuration not stated)	0	0	0	267.6	0	0
COc1ccc(C)cc1-n1nnnc1SCC(=O)c1ccc2c(c1)OCCO2	0	0	0	233	0	0
CCC(C)NS(=O)(=O)c1ccc(S(=O)(=O)N(CC(=O)Nc2ccccc2)CC2CCCO2)cc1 (configuration not stated)	0	0	0	0	0	0
Cc1ccc(NC(=O)C2=C(O)c3ccccc3N(C)S2(=O)=O)cc1	-	-	0	-	-	-
COc1ccc(S(=O)(=O)Nc2ccc(S(=O)(=O)N3CCCCC3)cc2)cc1	25.1	0	0	0	0	0
CCOC(=O)C1CCCN(C(=O)c2ccc(C)cc2O)C1 (configuration not stated)	0	-	0	-	-	0
CCOC(=O)N1CCC(NC(=O)c2ccc(CS(=O)(=O)c3ccccc3C)o2)CC1	0	0	0	0	0	0
COc1ccc(C(=O)N2CC3(CC(c4cccc([N+](=O)[O-])c4)=NO3)C[C@H]2C(=O)NCC(N)=O)cc1 (some centres not stated)	0	-	0	-	-	0
CCc1ccc2nc(NC(=O)CSCc3c(C)noc3C)sc2c1	0	91[fluorescence artefact?]	0	0	0	0
COc1cc(-c2nnc(SCC3(c4ccccc4)OCCO3)o2)cc(OC)c1OC	0	-	0	-	-	0
